Compound activity: PubChem BioAssay, National Center for Advancing Translational Sciences (NCATS)
FBPA Giardia inh: inhibitors of Giardia lamblia fructose-1,6-bisphosphate aldolase; Potency, µM (titrated, usually from 59.6 µM), without a hit: at the top dose activity, negative = inhibition, most hits filed as inhibitors; 290,000 compounds, 0.71% hits; A8B2U2; purified Giardia FBPA; AID 2451; note: potency is the fitted concentration of half-maximal effect; nearly all actives have a fitted effect of over 55% in size
Target sequence (A8B2U2 whole entry, looked up): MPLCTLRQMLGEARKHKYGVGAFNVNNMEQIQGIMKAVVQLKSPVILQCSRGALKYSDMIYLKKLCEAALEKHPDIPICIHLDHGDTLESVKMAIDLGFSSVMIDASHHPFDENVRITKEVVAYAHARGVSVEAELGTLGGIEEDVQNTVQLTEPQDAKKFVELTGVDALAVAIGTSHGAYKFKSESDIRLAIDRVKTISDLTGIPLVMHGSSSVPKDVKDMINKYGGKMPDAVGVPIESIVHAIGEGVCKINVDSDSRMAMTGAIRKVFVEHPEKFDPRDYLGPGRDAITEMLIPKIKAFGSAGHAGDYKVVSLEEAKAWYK
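Giardia FBPA (40 nM reagent) was preincubated 10 min at RT with compound (up to 57.5 uM final), then substrate plus GAPDH/TPI/NAD/arsenate coupling system with diaphorase/resazurin was added; resorufin fluorescence (525/598 nm) was read after 20 min.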
Sm TGR block: S. mansoni TGR enzyme inhibition; Potency, µM (titrated, usually from 114 µM), inactives show top-dose activity change, negative = inhibition, usual class: inhibitors; Q962Y6; AID 485364; purified TGR, DTNB reduction, TNB absorbance 405 nm; 360,000 compounds, 3% hits; note: potency is the fitted concentration of half-maximal effect; nearly all actives have a fitted effect of over 60% in size
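TGR 20 nM + NADPH 100 uM (dispensed conc.), cpd preinc 15 min RT; start with NADPH (500 uM addition) then DTNB (15 mM addition). Kinetic TNB absorbance, 405 nm filter. Four-parameter Hill fit across titration.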
Pf growth 96h: inhibits malaria parasite growth, 96 h. P. falciparum luciferase reporter growth, 96 h. Potency, µM (doses to about 28.7 µM), for the others: at the top dose activity change, negative = inhibition, hits mostly inhibitors. 320,000 compounds, 6.9% hits; note: potency is the fitted concentration of half-maximal effect
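P. falciparum expressing integrated firefly luciferase, in erythrocytes at 2% hematocrit, 0.05% parasitemia, incubated with compounds 96 h at 37 C, 5% CO2. Growth inhibition read as loss of luminescence; two-generation exposure targets delayed-death apicoplast inhibitors.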
Pf growth 48h: inhibits P. falciparum growth in the first generation, 48 h; 310,000 compounds, 5.9% hits; P. falciparum luciferase growth in erythrocytes, 48 h; Potency, µM (top dose mostly 28.7 µM), for the others: at the top dose activity change, negative = inhibition, most hits filed as inhibitors; AID 504832; note: potency is the fitted concentration of half-maximal effect
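Cell-based growth assay: transgenic P. falciparum expressing firefly luciferase, cultured in red cells within RPMI 1640 containing 0.5% w/v Albumax, 24 mM bicarbonate and gentamycin. A drop in luciferase activity indicates inhibition.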
HCMV antiviral: blocks human cytomegalovirus replication; HFF cells, HCMV-luciferase reporter, 72 h; active compounds read low; activity change, negative = inhibition, % at 57.5 µM; 410,000 compounds, 4.5% hits; AID 1259415; in the data active = activity change below about -60%; inconclusive = no clear call, values can overlap the other calls; inactive = above about -39%
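Screen run at 2 compound doses on HFFs infected with reporter HCMV, MOI 1 PFU/cell. Luciferase activity from cell lysates at 72 h post infection gave inhibition relative to buffer-only and Salinomycin wells.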
Numbers without * were called inactive; ? = inconclusive; · = not tested or not shown; [ ] = remark or other dose. This is a sample that favours compounds with a hit; in the whole collection about 14% have one here. Unless noted, calls come from the whole dose curve; as a rule, active = well fitted curve in the direction sought with a large enough effect; inconclusive = small, poorly fitted or top-dose-only effect, or another doubt; inactive = no such curve, though single readings can be large; an effect the other way counts as inactive or inconclusive. % is set by controls: 0 for no effect and ±100 for the full control effect.

SMILES	FBPA Giardia inh	Sm TGR block	Pf growth 96h	Pf growth 48h	HCMV antiviral
Cc1nnc(NC(=O)CC(NC(=O)C(F)(F)F)c2ccccc2)s1 (stereo not drawn)	2.1%	3.3%	-0.8%	15.8%	44.2
Cc1[nH]c2ccccc2c1CC(=O)O	0.5%	44.7µM*	-22.3%	-7.8%	70.7
CCOC(=O)CCCc1ccc(/C(C)=N/NC(=S)NC)cc1	-8.8%	-8.7%	0.0%	-20.0%	-95.0*
CCN(CC)S(=O)(=O)c1ccc(N2CCOCC2)c(NC(=O)c2sccc2C)c1	·	·	·	·	110.2
CS(=O)(=O)N1CCN(c2ccccc2NC(=O)c2ccc(-c3ccc(Cl)cc3Cl)o2)CC1	13.5%	?	·	11.7µM*	42.4
Cc1cc(=O)oc2c3c(cc(OCC(=O)NCCC(=O)O)c12)OC(C)(C)CC3	3.4%	-3.7%	0.2%	12.3%	-4.8
C=CCc1c(C)nc(-c2ccccc2)nc1Nc1ccccc1O	-1.3%	-2.9%	?	5.22µM*	34.0
Cc1cc(=O)oc2c3c(cc(OCC(=O)NC(C)C)c12)OC(C)(C)CC3	-0.1%	-4.7%	?	9.28µM*	-22.5
O=C(Nc1ccnn1C1CCN(C2CCC2)CC1)c1ccccc1Cl	12.9%	-0.7%	94.0%	13.4%	-22.7
O=S(=O)(O)Sc1ccccc1	·	·	·	·	-87.0*
O=C(c1ccc(S(=O)(=O)Cc2cc(F)ccc2F)c([N+](=O)[O-])c1)N1CCCC1	-18.9%	?	?	-29.5%	-75.0*
O=C1C=C[C@@H](O)[C@H]2[C@@H]3C(=O)N(Cc4ccc5c(c4)OCO5)C(=O)[C@@H]3CC[C@H]12	0.4%[12.9 µM]	·	·	·	·
COc1ccccc1NC(=S)NN=C(C)c1ccccn1	·	·	·	·	-101.6*
CCC(C)NC(=O)c1cn(C)c(=O)c2cc(OC)c(OC)cc12 (stereo not drawn)	-2.5%	-13.6%	9.28µM*	-0.4%	-16.2
CCN(CC)c1cc(CS(=O)c2ccccc2)nc(-c2ccccc2)n1 (stereo not drawn)	·	·	·	·	-60.7*
CCNC(=O)C1(C)CCN(C(=O)c2c(F)cccc2F)C1 (stereo not drawn)	·	·	·	·	-6.0
CC(=O)c1ccc(N2CCCC2)c(F)c1	4.6%	0.7%	·	43.3%	·
CCCc1c(C(=O)N/N=C/C2CC=CCC2)nnn1-c1nonc1N (stereo not drawn)	·	·	·	·	14.6
COC(OC)c1ccnc(-c2ccc(OC(=O)c3ccccc3)cc2)n1	0.2%	1.4%	31.4%	30.9%	29.8
Cc1noc(C)c1COc1cccc(C(=O)OCCOc2ccc(F)cc2)c1	6.8%	0.7%	13.1µM*	?	-10.6
Cc1ccccc1NC(=O)Cc1nc(COC(=O)c2ccc(Cl)c(S(N)(=O)=O)c2)cs1	·	-0.9%	13.1µM*	?	-25.5
NS(=O)(=O)c1ccc(NC(=S)NC(=O)c2ccc3c(c2)OCO3)cc1	?	-4.6%	28.1%	23.1%	-23.7
Cc1ccccc1C(=O)NC(NC(=S)Nc1ccc(S(N)(=O)=O)cc1)C(Cl)(Cl)Cl (stereo not drawn)	-11.3%	-11.7%	?	?	5.1
COCCn1c(C)cc(C2=NNC(=Nc3ccc(OC)cc3)SC2)c1C	-23.9%	4.9%	3.7µM*	13.1µM*	·
CCOc1ccc(S(=O)(=O)N(CC(=O)N/N=C/c2cccs2)c2ccc(C)cc2)cc1	-0.7%	0.5%	?	13.1µM*	-11.2
SMILES	FBPA Giardia inh	Sm TGR block	Pf growth 96h	Pf growth 48h	HCMV antiviral
Cn1nc(C(=O)Nc2cc(F)ccc2F)c2c1-c1ccccc1SC2	·	-7.8%	·	·	-0.2
CC1CN(CC(=O)Nc2cccc(C(=O)Nc3cccc(C(F)(F)F)c3)c2)CC(C)O1 (stereo not drawn)	-0.4%	0.8%	0.147µM*	·	-27.0
CC(C)CN1C(=O)CSCC1(C)C(=O)NC(C)C (stereo not drawn)	·	·	·	·	8.1
CCOC(=O)C1CCN(Cc2c(O)c3ccccc3oc2=O)CC1	9.9%	-35.5%	-3.9%	22.4%	-21.9
O=C(Nc1ccc(C(=O)O)cc1)Nc1cccc2ccccc12	0.6%	2.2%	-8.5%	0.0%	?
Cc1ccc(NC(=O)Cn2ncc3c4ccccc4n(Cc4ccccc4)c3c2=O)cc1Cl	·	-0.9%	·	·	-8.5
O=C1C=C(NC2=CC3OC(c4ccccc4)OCC3OC2=O)CCC1 (stereo not drawn)	5.2%	25.1µM*	1.8%	-4.1%	26.2
CCCCCn1c(=O)[nH]c2cc(C(=O)Nc3ccc(OC)cc3)ccc2c1=O	8.0%	1.7%	?	11.8%	·
COc1ccc(-c2[nH]c3ccccc3c2SCCNC(=O)c2cc3ccccc3oc2=O)cc1	-2.1%	-7.6%	9.28µM*	-18.5%	10.6
CCN=c1scc(-c2ccc3c(c2)NC(=O)CO3)n1N=C1CCCC1	-19.6%	-6.6%	?	?	-77.2*
CC1(C(=O)Nc2ccc(Cl)c(Cl)c2)CCN1Cc1ccccc1OC(F)F (stereo not drawn)	·	·	·	·	121.8
C=CCSc1nnc(COc2ccc(=O)n(-c3ccccc3)n2)n1CC	0.4%	7.8%	?	261.3%	-93.1*
Cc1ccc(S(N)(=O)=O)cc1NC(=O)c1c(-c2c(Cl)cccc2Cl)noc1C	·	-2.4%	·	·	-0.8
CCC(c1nnnn1Cc1ccc2c(c1)OCO2)N1CCN(c2ccccc2)CC1 (stereo not drawn)	1.3%	7.4%	20.7%	11.7µM*	-8.3
CC(C)NC(=O)c1ccc2c(c1)N(CC(=O)N1CCCCC1)C(=O)C(C)(C)O2	4.2%	-4.7%	23.3%	3.5%	-24.0
COc1ccc(NC(=O)COc2ccc(-n3cnnn3)cc2)cc1OC	·	0.9%	?	4.2%	-6.4
COc1ccc(N(C(=O)CCl)C(C(=O)NC2CCCCC2)c2cccnc2)cc1 (stereo not drawn)	1.4%	14.1µM*	?	?	-102.4*
Nc1c(C(=O)NCc2ccco2)c2nc3ccccc3nc2n1CCc1ccc(F)cc1	?	?	?	·	-27.5
CCOC(=O)/C=C/[C@@H](C)NC(=O)C(F)(F)F	·	·	·	·	-21.5
COc1ccc(CN(C)CC(=O)Nc2cccc(S(=O)(=O)N3CCCC3)c2)cc1F	·	·	·	·	0.0
FC(F)(F)C(F)(F)C(F)(F)C(F)(F)C(F)(F)F	·	·	?	-5.8%	·
O=C(NCC(=O)N(c1ccc(F)cc1)C(C(=O)NC1CCCCC1)c1cccnc1)c1ccco1 (stereo not drawn)	-3.0%	1.3%	-10.3%	5.1%	0.0
